PubChem BioAssay (NCATS)
Records with an inconclusive call do not appear. Values without a mark were called inactive. Activity calls are given as the source filed them. The call rests on the fitted dose curve.

Assay: Cytotoxicity counterscreen for inhibitors of SARS-CoV-2 cell entry (AID 1645845); further: nearly all actives have a fitted effect of over 50% in size
Settings: cell viability (SARS-CoV-2 entry assay cells); series mostly up to 57.1 µM; activity change, negative = cytotoxicity: at the top concentration
Description: Assay Provider: Wei Zheng, Ph.D.
National Center for Advancing Translational Sciences, National Institute of Health, Rockville, MD.
SARS-CoV-2 spike protein, within the viral envelope, mediates viral attachment and infection of host cells. The SARS-CoV-2 spike protein specifically binds to the host receptor ACE2 (Angiotensin-converting enzyme 2). This interaction promotes endocytosis of the viral particle, additional events lead to viral-host cell membrane fusion and release of the viral contents, allowing viral replication.
While SARS-CoV-2 requires BSL-3 facilities for live virus work, pseudo-typed partices (PP) that incorporate SARS-CoV-2 spike proteins without replication elements could facilitate studies on viral entry mechanisms in a BSL-2 setting. This PP cell entry assay could also enable screening of small molecule compound libraries in BSL-2 setting to identify inhibitors of SARS-CoV-2 cell entry. To eliminate false positive compounds, ATP content cytotoxicity assay was screened in the same cell line.
SEQUENCE No. (e.g., 1, 2, 3, etc.); […] (e.g., Cells, Incubation, Reagent, etc.); VALUE and DESCRIPTION.
1. Cells. Seed 1500 HEK293-ACE2 cells (Expi293F with stable expression of human ACE2) in 2 uL/well media (DMEM, 10% FBS, 1x L-glutamine, 1x Pen/Strep, 1 ug/ml puromycin) in white 1536-well assay plates (Greiner #782073).
2. Incubation. Incubate at 37 C with 5% CO2 overnight (~16 h).
3. Compounds. Dispense 23 nL/well compounds in DMSO via pin transfer.
4. Incubation. Incubate for 1 h at 37C 5% CO2.
5. Reagent. Dispense 2 uL/well of media (DMEM, 10% FBS, 1x L-glutamine, 1x Pen/Strep, 1 ug/ml puromycin).
6. Incubation. Incubate at for 48h at 37C 5% CO2
7. Reagent. Dispense 4 uL/well of ATPLite 1step luminescence assay reagent (PerkinElmer #6016739).
8. Incubation. Incubate for 15 min at room temperature.
9. Detection. Read luminescence signal (Viewlux plate reader, PerkinElmer). Data was normalized with wells containing cells as 100%, and wells without cells (media only control) as 0%.
On the % scale 0 is the no-effect control and ±100 the full control effect; potency means the concentration at half of the fitted maximal effect.

Row | SMILES | activity change, negative = cytotoxicity | outcome | Potency
1 | Cc1cc(C)c(CNC(=O)c2cc(-c3ccc(CN4CCOCC4)cc3)cc3c2cnn3C2CCCC2)c(=O)[nH]1 | 4.72% | – | –
2 | N#Cc1cc(-c2n[nH]c(-c3ccncc3)n2)ccn1 | 2.9% | – | –
3 | CC[C@@H]1[C@H](F)C(=O)N[C@@H]1COc1nccc2cc(C(N)=O)c(OC)cc12 | – | inactive | –
4 | O=C(O)c1cc(O)c2c(c1)[O][Bi][O]2 | – | inactive [at 0.702 µM] | –
5 | CO/C1=C/C(C)=C\[C@@H](C)[C@@H](O)[C@@H](C)C/C(C)=C\C=C/[C@H](OC)[C@@H]([C@@H](C)[C@@H](O)[C@H](C)[C@@]2(O)C[C@@H](O)[C@H](C)[C@@H](C(C)C)O2)OC1=O | – | – | 1.58 µM (active)
6 | CCOC(=O)c1c[nH]c2cc(OCC(C)C)c(OCC(C)C)cc2c1=O | – | inactive | –
7 | Nc1n[n+]([O-])c2ccccc2[n+]1[O-] | – | inactive | –
8 | CC1(O)CCC(C(C)(C)O)CC1 (stereo not given) | -0.547% | – | –
9 | COc1cc2c3c(n(CCCn4ccnc4)c(=O)c2cc1OC)-c1cc2c(cc1C3=O)OCO2 | -36.4% | – | –
10 | CCCCCCCCCCCCCCCC(=O)OC1CCCn2c1nc(C)c(CCN1CCC(c3noc4cc(F)ccc34)CC1)c2=O (stereo not given) | – | inactive | –
11 | CC(Cc1ccc(O)c(O)c1)C(C)Cc1ccc(O)c(O)c1 (stereo not given) | – | inactive | –
12 | CCCCC(=O)N(Cc1ccc(-c2ccccc2-c2nn[nH]n2)cc1)[C@H](C(=O)O)C(C)C | -1.32% | – | –
13 | Cc1cc(Oc2ccc3nc(COc4ccc(CC5SC(=O)NC5=O)cc4)n(C)c3c2)cc(C)c1N (stereo not given) | 2.81% | – | –
14 | Cc1ccc(Nc2ncc3c(n2)N(C)C(=O)N(c2cc(NC(=O)c4cccc(C(F)(F)F)c4)ccc2C)C3)cn1 | -20.3% | – | –
15 | Cc1cc(Nc2ccccc2C(=O)O)ccc1Cl | – | inactive | –
16 | Cc1nc(C)c(CN2CCN(C(c3ccc(F)cc3)c3ccc(F)cc3)CC2)nc1C | – | inactive | –
17 | C1=C/COCc2cc(ccc2OCCN2CCCC2)Nc2nccc(n2)-c2cccc(c2)COC/1 | – | – | 7.08 µM (active)
18 | COCC1=C(C(=O)O)N2C(=O)[C@@H](NC(=O)/C(=N\OC)c3csc(N)n3)[C@H]2SC1 | 2.06% | – | –
19 | NC(=O)CCC1NC(=O)C(Cc2ccccc2)NC(=O)C(Cc2ccc(O)cc2)NC(=O)CCSSCC(C(=O)N2CCCC2C(=O)NC(CCCN=C(N)N)C(=O)NCC(N)=O)NC(=O)C(CC(N)=O)NC1=O (stereo not given) | 4.4% [at 27.1 µM] | – | –
20 | CCCOc1cc(N)ccc1C(=O)OCCN(CC)CC | 3.72% | – | –

Row | SMILES | activity change, negative = cytotoxicity | outcome | Potency
21 | COc1cc(N2CCC(N(C)C)CC2)ccc1Nc1ncc(Cl)c(Nc2ccccc2P(C)(C)=O)n1 | – | – | 15.8 µM (active)
22 | CC[C@H]1OC(=O)[C@H](C)C(=O)[C@H](C)[C@@H](O[C@H]2O[C@H](C)C[C@H](N(C)C)[C@H]2O)[C@](C)(OC)C[C@@H](C)C(=O)[C@H](C)[C@H]2N(CCCCn3cnc(-c4cccnc4)c3)C(=O)O[C@]12C | – | inactive | –
23 | O=C(CCc1ccc(O)cc1)c1c(O)cc(O)cc1O[C@@H]1O[C@H](CO)[C@@H](O)[C@H](O)[C@H]1O | – | – | inactive
24 | OC1CCC([C@H](O)C[C@H]2c3c(F)cccc3-c3cncn32)CC1 (stereo not given in full) | – | inactive | –
25 | O=C(O)C1=C(CSc2nnnn2CS(=O)(=O)O)CS[C@@H]2[C@@H](NC(=O)[C@H](O)c3ccccc3)C(=O)N12 | – | inactive | –
26 | COc1ccc(C[C@H](C)NC[C@@H](O)c2ccc(O)c(NC=O)c2)cc1 | -16.9% | – | –
27 | O=C(NOCC(O)CO)c1ccc(F)c(F)c1Nc1ccc(I)cc1F (stereo not given) | – | inactive | –
28 | O=C(OCCN(CCO)CCO)c1ccccc1O | – | inactive | –
29 | CCOc1ccc(Cc2cc([C@@]34OC[C@@](CO)(O3)[C@@H](O)[C@H](O)[C@H]4O)ccc2Cl)cc1 | 3.05% | – | –
30 | CC[C@H]1OC(=O)[C@H](C)[C@@H](O[C@H]2C[C@@](C)(OC)[C@@H](O)[C@H](C)O2)[C@H](C)[C@@H](O[C@@H]2O[C@H](C)C[C@H](N(C)C)[C@H]2O)C(C)(O)C[C@@H](C)/C(=N\OCOCCOC)[C@H](C)[C@@H](O)[C@]1(C)O (stereo not given in full) | – | inactive | –
31 | O=C(O)CCCCN(CCc1ccccc1OCc1ccc(CCc2ccccc2)cc1)Cc1ccc(C(=O)O)cc1 | 3.56% | – | –
32 | CC1(C)[C@@H](O[C@H]2O[C@H](C(=O)O)[C@@H](O)[C@H](O)[C@H]2O[C@@H]2O[C@H](C(=O)O)[C@@H](O)[C@H](O)[C@H]2O)CC[C@]2(C)[C@H]3C(=O)C=C4[C@@H]5C[C@@](C)(C(=O)O)CC[C@]5(C)CC[C@@]4(C)[C@]3(C)CC[C@@H]12 | -13.4% | – | –
33 | CC(/C=C/C(=O)NO)=C\[C@@H](C)C(=O)c1ccc(N(C)C)cc1 | – | – | 7.94 µM (active)
34 | O=C(O)c1ccc(NC(=O)[C@H](Cc2ccc(O)cc2)NC(=O)c2ccccc2)cc1 | -3% | – | –
35 | O=C(C[C@@H]1C/C=C\CCC(=O)O[C@H](c2ccccc2)CNC1=O)NCc1ccc(Cl)cc1 | – | inactive | –
36 | CCCN(CCC)C(=O)C1=Cc2ccc(-c3ccc(C(=O)N4CCCC4)cc3)cc2N=C(N)C1 | -11.7% | – | –
37 | Cc1ccc(NC(=O)c2ccc(CN3CC[C@H](N(C)C)C3)c(C(F)(F)F)c2)cc1Nc1nccc(-c2cncnc2)n1 | 2.48% [at 27.1 µM] | – | –
38 | Cc1nc(NC(=O)N2CCC[C@H]2C(N)=O)sc1-c1csc(C(C)(C)C)n1 | 0.577% | – | –
39 | CC(C)N1CCN(c2ccc(OC[C@@H]3CO[C@@](Cn4cncn4)(c4ccc(Cl)cc4Cl)O3)cc2)CC1 | – | inactive | –
40 | CC1(C)[C@@H](O)CC[C@]2(C)[C@H]3C(=O)C=C4[C@@H]5C[C@@](C)(C(=O)O)CC[C@]5(C)CC[C@@]4(C)[C@]3(C)CC[C@@H]12 | 2.73% | – | –
